Results filed as inconclusive are left out. Activity calls are given as the source filed them. Calls come from the whole dose curve; as a rule, active = well fitted cell-killing curve with a large enough effect; inconclusive = small, poorly fitted or top-dose-only effect, or effect the other way; inactive = flat fitted curve, though single readings scatter. Where a SMILES comes first, the peptide text is derived from it. [ ]: non-standard residue; d: D form. dPhe(4-Cl) = N[C@H](Cc1ccc(Cl)cc1)C(=O)O; d2Nal = N[C@H](Cc1ccc2ccccc2c1)C(=O)O; dCit = NC(=O)NCCC[C@@H](N)C(=O)O; d3Pal = N[C@H](Cc1cccnc1)C(=O)O
Columns and labels:
Test in all cases: Primary qHTS to identify gynecologic anti-cancer compounds using libraries of approved drugs and bioactive compounds (AID 1345084); note: nearly all actives have a fitted effect of over 55% in size
[1] = system: C33A; settings: Gynecologic cancer cell panel viability, ATPlite luminescence, 48 h; series mostly up to 57.5 µM
Procedure, shortened: (§1)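 In this quantitative HTS, cell killing is estimated from loss of ATP-dependent luciferase light. Cells see five compound concentrations over a 48 h exposure.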

[2] = system: CAOV3; settings: Gynecologic cancer cell panel viability, ATPlite luminescence, 48 h; series mostly up to 57.5 µM
Procedure, shortened: as §1

[3] = system: CASKI; settings: Gynecologic cancer cell panel viability, ATPlite luminescence, 48 h; series mostly up to 57.5 µM
Procedure, shortened: as §1

[4] = system: Es-2; settings: Gynecologic cancer cell panel viability, ATPlite luminescence, 48 h; series mostly up to 57.5 µM
Procedure, shortened: as §1

[5] = system: HeLa; settings: Gynecologic cancer cell panel viability, ATPlite luminescence, 48 h; series mostly up to 57.5 µM
Procedure, shortened: as §1

[6] = system: Hek293T; settings: Gynecologic cancer cell panel viability, ATPlite luminescence, 48 h, control line for the selectivity index; series mostly up to 57.5 µM
Procedure, shortened: as §1

[7] = system: JEG-3; settings: Gynecologic cancer cell panel viability, ATPlite luminescence, 48 h; series mostly up to 57.5 µM
Procedure, shortened: as §1

[8] = system: OV90; settings: Gynecologic cancer cell panel viability, ATPlite luminescence, 48 h; series mostly up to 57.5 µM
Procedure, shortened: as §1

[9] = system: PA-1; settings: Gynecologic cancer cell panel viability, ATPlite luminescence, 48 h; series mostly up to 57.5 µM
Procedure, shortened: as §1

[10] = system: Tov-21-G; settings: Gynecologic cancer cell panel viability, ATPlite luminescence, 48 h; series mostly up to 57.5 µM
Procedure, shortened: as §1

[11] = system: Tov112D; settings: Gynecologic cancer cell panel viability, ATPlite luminescence, 48 h; series mostly up to 57.5 µM
Procedure, shortened: as §1

Measured: Potency

CC1CC(O)/C=C/C(O)C(O)CC(=O)Cc2c(Cl)c(O)cc(O)c2C(=O)O1 (configuration not stated)
inactive: [1] | [2] | [3] | [4] | [5] | [6] | [7] | [8] | [9] | [10] | [11]

O=S(=O)(c1ccc(S(=O)(=O)n2cnc3ccccc32)cc1)N1CCCCCC1
inactive: [1] | [2] | [3] | [4] | [5] | [6] | [7] | [8] | [9] | [10] | [11]

C=C(C(=O)O)[C@@H]1CC[C@@]2(C)CC[C@H](O)[C@@]2(C(C)=O)C1
inactive: [1] | [2] | [3] | [4] | [5] | [6] | [7] | [8] | [9] | [10] | [11]

COc1ccc(CN2C(=O)C(=O)c3cc(S(=O)(=O)N4CCC[C@H]4COc4cccnc4)ccc32)cc1
inactive: [1] | [2] | [3] | [4] | [5] | [6] | [7] | [8] | [9] | [10] | [11]

O=C(Nc1ccccc1)N1CCN(Cc2ccc3ccccc3n2)CC1
inactive: [1] | [2] | [3] | [4] | [5] | [6] | [7] | [8] | [9] | [10] | [11]

CC(=O)OC1C[C@@]2(C)[C@@H](CC[C@@H](C)[C@]23Cc2c(O)cc4c(c2O3)CNC4=O)C(C)(C)[C@@H]1O (some centres not stated)
inactive: [1] | [2] | [3] | [4] | [5] | [6] | [7] | [8] | [9] | [10] | [11]

COC(=O)C1=C2Nc3ccccc3C23CCN2CCCC(C(C)O)(C1)C23 (configuration not stated)
inactive: [1] | [2] | [3] | [4] | [5] | [6] | [7] | [8] | [9] | [10] | [11]

C/C(=C/CO)CC[C@@H]1[C@@](C)(O)CCC2C(C)(C)CCC[C@]21C (some centres not stated)
inactive: [1] | [2] | [3] | [4] | [5] | [6] | [7] | [8] | [9] | [10] | [11]

CC(NC(=O)CCc1nc2ccccc2c(=O)[nH]1)c1ccccc1 (configuration not stated)
inactive: [1] | [2] | [3] | [4] | [5] | [6] | [7] | [8] | [9] | [10] | [11]

CC(C)=CCC(O)/C(C)=C/CO[C@@H]1O[C@H](CO)[C@@H](O)[C@H](O)[C@H]1O (some centres not stated)
inactive: [1] | [2] | [3] | [4] | [5] | [6] | [7] | [8] | [9] | [10] | [11]

CC1(C)CCC2(C(=O)OC3OC(CO)C(O)C(O)C3O)CCC3(C)C(=CCC4C5(C)CCC(O)C(C)(C(=O)O)C5CCC43C)C2C1O (configuration not stated)
inactive: [1] | [2] | [3] | [4] | [5] | [6] | [7] | [8] | [9] | [10] | [11]

CC1=CCC(C(C)(C)O[C@@H]2O[C@H](CO[C@@H]3O[C@@H](C)[C@H](O)[C@@H](O)[C@H]3O)[C@@H](O)[C@H](O)[C@H]2O)CC1 (some centres not stated)
inactive: [1] | [2] | [3] | [4] | [5] | [6] | [7] | [8] | [9] | [10] | [11]

COc1nc2sc(C(=O)NC3CC3)c(N)c2c(C)c1Cl
inactive: [1] | [2] | [3] | [4] | [5] | [6] | [7] | [8] | [9] | [10] | [11]

Cc1cccc(C)c1OCc1cc(C(=O)N2CCC(c3ccncc3)CC2)no1
inactive: [1] | [2] | [3] | [4] | [5] | [6] | [7] | [8] | [9] | [10] | [11]

CS(=O)(=O)c1ccc([C@H](CC2CCCC2)C(=O)Nc2nccs2)cc1
inactive: [1] | [2] | [3] | [4] | [5] | [6] | [7] | [8] | [9] | [10] | [11]

CCCC1(c2ccccc2)NC(=O)N(CC(=O)N(C)Cc2c(F)cccc2Cl)C1=O (configuration not stated)
inactive: [1] | [2] | [3] | [4] | [5] | [6] | [7] | [8] | [9] | [10] | [11]

CC(=O)N[C@H](Cc1ccc2ccccc2c1)C(=O)N[C@H](Cc1ccc(Cl)cc1)C(=O)N[C@H](Cc1cccnc1)C(=O)N[C@@H](CO)C(=O)N[C@@H](Cc1ccc(O)cc1)C(=O)N[C@H](CCCNC(N)=O)C(=O)N[C@@H](CC(C)C)C(=O)N[C@@H](CCCN=C(N)N)C(=O)N1CCC[C@H]1C(=O)N[C@H](C)C(N)=O (Ac-[d2Nal][dPhe(4-Cl)][d3Pal]SY[dCit]LRP[dA]-NH2)
inactive: [1] | [2] | [3] | [4] | [5] | [6] | [7] | [8] | [9] | [10] | [11]
